# From PubChem BioAssay AID1159580 (chemical genetic matrix, 2015)
# Among all 5,500 compounds or so, about 2,000 (36%) were called active. Not shown: some 18% with an inconclusive outcome. Some of the results follow. A number with no mark means an inactive call. No stated cut-off is given here; in the data, active means normalized growth mostly below about 0.91 (no sharp cut-off); inconclusive means no clear call, values can overlap the other calls; inactive means mostly above about 0.92.
# Experiment: chemical genetic growth profiling, strain panel (AID 1159580);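 further: tested at 20 µM; growth read once vehicle control cultures reached saturation at 30 °C; 1 = growth at the plate median or of vehicle wells; lower values mean less growth of the strain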
# Conditions: S. cerevisiae deletion strains, growth OD
# [1] = locus YAL013W, strain DEP1, active compounds read low
# [2] = locus YBR229C, strain ROT2, active compounds read low
# [3] = locus YCL061C, strain MRC1, active compounds read low
# [4] = locus YDL101C, strain DUN1, active compounds read low
# [5] = locus YDR150W, strain NUM1, active compounds read low
# [6] = locus YEL061C, strain CIN8, active compounds read low
# [7] = locus YGR078C, strain PAC10, active compounds read low
# [8] = locus YHR030C, strain SLT2, active compounds read low
# [9] = locus YHR087W, strain rtc3, active compounds read low
# [10] = locus YJR043C, strain POL32, active compounds read low
# [11] = locus YJR075W, strain HOC1, active compounds read low
# [12] = locus YLR039C, strain RIC1, active compounds read low
# [13] = locus YLR058C, strain SHM2 (second series), active compounds read low
# [14] = locus YLR085C, strain ARP6, active compounds read low
# [15] = locus YLR262C, strain YPT6, active compounds read low
# [16] = locus YML094W, strain GIM5, active compounds read low
# [17] = locus YMR219W, strain ESC1, active compounds read low
# [18] = locus YMR263W, strain SAP30, active compounds read low
# [19] = locus YMR307W, strain GAS1, active compounds read low
# [20] = locus YNL128W, strain TEP1, active compounds read low
# [21] = locus YNL153C, strain GIM3, active compounds read low
# [22] = locus YNL298W, strain CLA4 (second series), active compounds read low
# [23] = locus YNL322C, strain KRE1, active compounds read low
# [24] = locus YNR030W, strain Alg12, active compounds read low
# [25] = locus YPL055C, strain LGE1, active compounds read low
# [26] = locus YPL241C, strain CIN2, active compounds read low
# [27] = locus YPR135W, strain CTF4, active compounds read low
compound,measurement,setting,value
COC(=O)c1ccc([N+](=O)[O-])cc1Cl,normalized growth,[1],0.991
same,normalized growth,[2],0.998
same,normalized growth,[3],1
same,normalized growth,[4],0.989
same,normalized growth,"locus YDL134C, strain PPH21, active compounds read low",0.983
same,normalized growth,[5],0.923
same,normalized growth,[6],0.988
same,normalized growth,[7],0.993
same,normalized growth,[8],0.989
same,normalized growth,[9],1.01
same,normalized growth,"locus YJL187C, strain SWE1, active compounds read low",0.991
same,normalized growth,[10],1.02
same,normalized growth,[11],0.996
same,normalized growth,[12],0.983
same,normalized growth,[13],0.983
same,normalized growth,[14],0.881
same,normalized growth,[15],1
same,normalized growth,[16],0.964
same,normalized growth,[17],0.992
same,normalized growth,[18],0.992
same,normalized growth,[19],1.05
same,normalized growth,[20],0.985
same,normalized growth,[21],1.01
same,normalized growth,[22],0.97
same,normalized growth,[23],1
same,normalized growth,[24],1.01
same,normalized growth,"locus YOL006C, strain TOP1, active compounds read low",0.756
same,normalized growth,[25],0.95
same,normalized growth,[26],0.992
same,normalized growth,[27],1.03
COc1cc(N=Cc2cc(Cl)cc(Cl)c2OS(=O)(=O)c2ccc(C)cc2)c(OC)cc1Cl,normalized growth,"locus YAR019C, strain CDC15, active compounds read low",0.935
same,normalized growth,"locus YBL105C, strain PKC1, active compounds read low",0.948
same,normalized growth,"locus YBR135W, strain CKS1, active compounds read low",0.943
same,normalized growth,"locus YBR136W, strain MEC1, active compounds read low",0.944
same,normalized growth,"locus YBR160W, strain CDC28, active compounds read low",0.927
same,normalized growth,"locus YDL017W, strain CDC7, active compounds read low",0.957
same,normalized growth,"locus YDL028C, strain MPS1, active compounds read low",0.921
same,normalized growth,[4],0.951
same,normalized growth,"locus YDL108W, strain KIN28, active compounds read low",0.936
same,normalized growth,"locus YDL132W, strain cdc53, active compounds read low",0.942
same,normalized growth,"locus YDL214C, strain PRR2, active compounds read low",0.891
same,normalized growth,"locus YDR052C, strain DBF4, active compounds read low",0.958
same,normalized growth,"locus YDR054C, strain cdc34, active compounds read low",0.947
same,normalized growth,"locus YDR226W, strain ADK1, active compounds read low",0.946
same,normalized growth,"locus YDR477W, strain SNF1, active compounds read low",0.914
same,normalized growth,"locus YER123W, strain YCK3, active compounds read low",0.896
same,normalized growth,"locus YER133W, strain GLC7, active compounds read low",0.929
same,normalized growth,"locus YFL009W, strain cdc4, active compounds read low",0.926
same,normalized growth,"locus YFL029C, strain CAK1, active compounds read low",0.932
same,normalized growth,"locus YFR003C, strain YPI1, active compounds read low",0.952
same,normalized growth,"locus YFR019W, strain FAB1, active compounds read low",0.955
same,normalized growth,"locus YFR028C, strain CDC14, active compounds read low",0.919
same,normalized growth,"locus YGR040W, strain KSS1, active compounds read low",0.918
same,normalized growth,"locus YGR052W, strain FMP48, active compounds read low",0.917
same,normalized growth,"locus YGR092W, strain DBF2, active compounds read low",0.849
same,normalized growth,[8],0.651 (active)
same,normalized growth,"locus YHR079C, strain IRE1, active compounds read low",0.794
same,normalized growth,"locus YHR082C, strain KSP1, active compounds read low",0.829
same,normalized growth,"locus YHR205W, strain SCH9, active compounds read low",0.846
same,normalized growth,"locus YIL147C, strain SLN1, active compounds read low",0.949
same,normalized growth,"locus YJL095W, strain BCK1, active compounds read low",0.903
same,normalized growth,"locus YJL128C, strain PBS2, active compounds read low",0.884
same,normalized growth,"locus YJL157C, strain FAR1, active compounds read low",0.928
same,normalized growth,"locus YJR016C, strain ILV3, active compounds read low",0.963
same,normalized growth,"locus YJR066W, strain TOR1 (second series), active compounds read low",0.943
same,normalized growth,"locus YJR066W, strain TOR1, active compounds read low",0.805
same,normalized growth,"locus YKL048C, strain ELM1, active compounds read low",0.939
same,normalized growth,"locus YKL067W, strain YNK1, active compounds read low",0.897
same,normalized growth,"locus YKL101W, strain HSL1, active compounds read low",0.902
same,normalized growth,"locus YKL193C, strain SDS22, active compounds read low",0.946
same,normalized growth,"locus YKL203C, strain TOR2, active compounds read low",0.991
same,normalized growth,"locus YLR113W, strain HOG1, active compounds read low",0.85 (active)
same,normalized growth,"locus YLR133W, strain CKI1, active compounds read low",0.906
same,normalized growth,"locus YLR403W, strain SFP1, active compounds read low",0.911
same,normalized growth,"locus YML070W, strain DAK1, active compounds read low",0.902
same,normalized growth,"locus YMR001C, strain CDC5, active compounds read low",0.934
same,normalized growth,"locus YMR205C, strain PFK2 (second series), active compounds read low",0.923
same,normalized growth,"locus YMR277W, strain FCP1, active compounds read low",0.922
same,normalized growth,"locus YNL006W, strain LST8, active compounds read low",0.955
same,normalized growth,"locus YNL020C, strain ARK1, active compounds read low",0.903
same,normalized growth,"locus YNL161W, strain CBK1, active compounds read low",0.95
same,normalized growth,"locus YNL183C, strain NPR1, active compounds read low",0.941
same,normalized growth,"locus YNL207W, strain RIO2, active compounds read low",0.952
same,normalized growth,"locus YNL222W, strain SSU72, active compounds read low",0.92
same,normalized growth,"locus YNL307C, strain MCK1 (second series), active compounds read low",0.921
same,normalized growth,"locus YOL078W, strain AVO1, active compounds read low",0.94
same,normalized growth,"locus YOL136C, strain PFK27, active compounds read low",0.881
same,normalized growth,"locus YOR061W, strain CKA2, active compounds read low",0.945
same,normalized growth,"locus YOR119C, strain RIO1, active compounds read low",0.924
same,normalized growth,"locus YOR231W, strain MKK1, active compounds read low",0.845
same,normalized growth,"locus YOR329C, strain SCD5, active compounds read low",0.958
same,normalized growth,"locus YPL031C, strain PHO85, active compounds read low",0.926
same,normalized growth,"locus YPL153C, strain RAD53, active compounds read low",0.911
same,normalized growth,"locus YPL204W, strain HRR25, active compounds read low",0.906
same,normalized growth,"locus YPL209C, strain IPL1, active compounds read low",0.947
same,normalized growth,"locus YPL256C, strain CLN2, active compounds read low",0.86 (active)
same,normalized growth,"locus YPR025C, strain CCL1, active compounds read low",0.948
same,normalized growth,"locus YPR106W, strain ISR1, active compounds read low",0.942
same,normalized growth,"locus YPR111W, strain DBF20, active compounds read low",0.901
same,normalized growth,"strain NNK1, active compounds read low",0.943
same,normalized growth,"strain TSCII, active compounds read low",0.935
COc1cc(N=Cc2ccc3c(c2)OCO3)c(OC)cc1Cl,normalized growth,[1],1.01
same,normalized growth,[2],1.01
same,normalized growth,[3],1
same,normalized growth,[4],0.984
same,normalized growth,[5],0.91
same,normalized growth,[6],1.04
same,normalized growth,[7],0.994
same,normalized growth,"locus YGR229C, strain SMI1, active compounds read low",1.01
same,normalized growth,[8],0.982
same,normalized growth,[9],0.989
same,normalized growth,[10],1
same,normalized growth,[11],0.983
same,normalized growth,[12],0.97
same,normalized growth,[13],1
same,normalized growth,[14],1.04
same,normalized growth,[15],0.99
same,normalized growth,[16],1.02
same,normalized growth,[17],0.991
same,normalized growth,[18],0.939
same,normalized growth,[19],1.05
same,normalized growth,[20],1.01
same,normalized growth,[21],0.988
same,normalized growth,[22],1.01
same,normalized growth,[23],1
same,normalized growth,[24],1.01
same,normalized growth,[25],0.998
same,normalized growth,[26],1.02
same,normalized growth,[27],0.973
